Laboratory results published in PubChem BioAssay AID873 (PCMD, 2007).
Hit rate of the full screen: of about 210,000 compounds, about 1,300 (0.62%) were called active.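 Rule for the calls: active = inhibition of 40% or more; inactive = the rest.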 This excerpt belongs to a sample that is enriched for actives.

Molecular target: Kallikrein-5 (Homo sapiens) (UniProt Q9Y337)
Test: human KLK5 protease inhibitors, primary screen, biochemical, 1536-well (AID 873);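 note: 0% = enzyme controls without compound and 100% = no-enzyme blanks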
Conditions: recombinant hK5, fluorogenic AMC substrate cleavage; at 5 µM; hits give high values

Sequence of Kallikrein-5 (Homo sapiens) (Q9Y337 67-293 limits assumed): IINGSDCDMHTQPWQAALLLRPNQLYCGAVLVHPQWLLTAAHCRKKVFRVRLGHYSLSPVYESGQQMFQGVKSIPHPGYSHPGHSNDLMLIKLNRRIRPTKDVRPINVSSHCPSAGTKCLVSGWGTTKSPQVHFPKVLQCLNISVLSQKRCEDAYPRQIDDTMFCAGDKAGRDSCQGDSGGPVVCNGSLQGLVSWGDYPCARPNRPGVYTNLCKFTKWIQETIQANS

inhibition, inactive:
COc1ccc(-c2noc(CN(C)S(=O)(=O)c3ccc(C)cc3)n2)cc1 1.11%, COC(=O)c1noc(C)c1-c1ccnn1C(=O)c1ccc(Cl)cc1 14.2%, C=CCOC(=O)C1=C(C)N=C2SCCC(=O)N2C1/C=C/c1ccccc1OC (stereo unspecified) 1.43%, COc1cccc(C2Nc3cccc4cccc(c34)N2)c1 -0.21%, O=C(CNc1ccc(F)cc1F)NC(=O)NCc1ccco1 -1.58%, Cc1nc(-c2ccc(Cl)cc2)sc1C1(C)CC(c2ccccc2F)=NO1 (stereo unspecified) 2.17%, C=CCn1c(CNC(=O)c2ccco2)nnc1SCC(=O)c1ccc(OC)cc1 1.62%, COC(=O)C1=C(C)NC(=O)NC1/C=C/c1ccccc1 (stereo unspecified) -24.4%, O=C(Nc1ccc(S(=O)(=O)N2CCOCC2)cc1)c1ccc2ncsc2c1 6.27%, Cc1ccc(OCC(=O)Nc2nnc(-c3ccco3)s2)cc1 -1.13%, COC(=O)c1nc(NC(=O)c2ccc(Cl)cc2)n[nH]1 -14.4%, Cc1ccc(Nc2nc(Cl)c(C=O)s2)cc1 0.92%, CN1CCN(S(=O)(=O)c2cccc(C(=O)O)c2)CC1 -1.38%, COc1cccc(NC(=O)C(C)Oc2ccccc2)c1 (stereo unspecified) 15.3%, CC(C)C(c1nnnn1C(C)(C)C)N1CCN(Cc2cccnc2)CC1 (stereo unspecified) 4.44%, Cc1nc2nc(SCC(=O)c3ccccc3)[nH]c2cc1Br 1.2%, C/C(=N\NC(=S)NCc1ccccc1)C1CCCCC1 -4.43%, Cc1nnc(SCC(=O)N2CCc3ccccc3C2)s1 16.7%, Cc1cccc(NC(=O)c2ccc([N+](=O)[O-])o2)c1 -2.56%, O=C(Nc1ccccc1)N1CCN(C2c3ccccc3-c3ccccc32)CC1 1.85%, CCOc1ccccc1NC(=O)Nc1cc(OC)ccc1OC -0.87%, COc1cc(OC)cc(/C(N)=N/O)c1 -2.69%, CCc1ccccc1NC(=O)c1cccs1 -5.15%, COc1ccc(N=C(C)c2sc3ccccc3c2O)cc1 2.85%, COC(=O)c1sccc1NC(=O)CC1C(=O)NCCN1C(=O)Nc1ccc(F)cc1F (stereo unspecified) -1.42%, Cc1cccc(C)c1OCC(O)CN1CCCCC1 (stereo unspecified) -7.75%, COc1cccc2c(O)cc(=O)n(C)c12 -13.9%, Cc1ccc(Oc2nc(-c3ccccn3)nc3ccccc23)cc1 -11.3%, Cc1ccc(C(O)P(=O)(OC(C)C)c2ccc(N(C)C)cc2)cc1 (stereo unspecified) -0.37%, CC(=O)c1ccc(S(=O)(=O)N2CCN(C(=O)/C=C/c3ccc4ccccc4n3)CC2)cc1 -6.25%, CC(C)c1ccc(NC(=S)NNc2ccc(Cl)c(C(=O)O)c2)cc1 5.6%, C=CCN(c1ccccc1C(=O)NCC(=O)OCC)S(=O)(=O)c1ccc(C)cc1 -3.06%, C[C@@H](NC(=O)OC(C)(C)C)c1nnc(S(=O)(=O)Cc2ccccc2)o1 -1.93%, COc1ccc(NS(=O)(=O)c2ccc(N3CCOCC3)c(NC(=O)c3ccccc3Br)c2)cc1 -3.92%, Clc1ccc(-c2cc(-c3ccccn3)on2)c(Cl)c1 -3.93%, O=C(NN1C(=O)C2C3C=CC(C4CC34)C2C1=O)c1ccc(Cl)cc1 (stereo unspecified) -4.1%, COc1cc2c(cc1OC)C(/C=C/c1ccco1)=NCC2 4.43%, O=C(CSc1nnc(-c2cccnc2)n1Cc1ccco1)c1ccc(Cl)cc1 -15.7%, O=C(Cn1cc(C(=O)c2cccs2)c2ccccc21)NCc1cccs1 -1.96%, COc1ccc(-c2noc(-c3ccc(C)cc3)n2)cc1 -5.34%, CCC(=O)Nc1ccc(C(=O)Nc2cccc(OC)c2)cc1 -2.36%, O=C(NC1CCCCC1)c1cc(C2CC2)on1 -1.29%, Cc1ccnc(N2CCCC(C(=O)Nc3cc(F)ccc3C)C2)n1 (stereo unspecified) -31.1%, COc1ccccc1N1CCN(Cc2ccc(OC)c3ccccc23)CC1 -4.66%, CCc1nc2sc(C(=O)O)c(N)c2c2c1CCCC2 -8.59%, Cc1cccc(C)c1Nc1c(-c2ccccc2O)nc2ncccn12 -0.27%, COc1ccc(C(=O)Nc2cccc(S(C)(=O)=O)c2)cc1 9.53%, CC(=O)c1cccc(NC(=O)c2ccncc2)c1 2.01%, C=CCn1c(SCCOc2ccc(OC)cc2)nnc1C(NC(=O)c1ccc(OC)cc1)C(C)C (stereo unspecified) 2.79%, Nc1ccc2nn(-c3ccc(Cl)cc3)nc2c1 -10.3%, CCS(=O)(=O)c1cc([N+](=O)[O-])c(Sc2ccccc2N)s1 3.91%, COc1ccc(CC2(CO)CCN(Cc3cnn(C)c3)CC2)cc1 5.76%, Cc1cccc(NC(=S)Nc2ccc(Cl)c(Cl)c2)c1 -7.18%, O=C(NNC(=O)c1csc(-c2cccnc2)n1)Nc1ccc(Cl)cc1 -0.51%, COCc1cc(=O)[nH]c(-c2ccc(C(F)(F)F)cc2)n1 -1.98%, CCCOc1ccc(C(=O)NCCc2ccccc2)cc1 -7.86%, CCN(CC)S(=O)(=O)c1ccc(NC(=O)CN(c2cccc(F)c2)S(C)(=O)=O)cc1 -2.67%, CCSc1nc(C)nc2c1oc1ccccc12 2.97%, CC(C)CNC(=O)C1CCCN(S(=O)(=O)c2ccc(-n3cnnn3)cc2)C1 (stereo unspecified) 11.1%, O=C(O)CCCC(=O)Nc1ccc(Oc2cccc(C(F)(F)F)c2)nc1 -2.65%, Cc1onc(C(=O)NN)c1-c1csc(COc2ccccc2)n1 -6.54%, Cc1nc(N)[nH]c(=O)c1Oc1cccc(C(F)(F)F)c1 -0.74%, COCCNC(=O)Cn1cc(C(=O)c2cccs2)c2ccccc21 -5.68%, O=C(NCC1CCCO1)/C(=C\c1ccco1)NC(=O)c1ccccc1 (stereo unspecified) -1.75%, COc1cccc(NC(=O)c2ccccc2SC)c1 -2.44%, Cn1c2c(c(=O)n(C)c1=O)[C@@H]1c3c(ccc4ccccc34)OC[C@@H]1CO2 21.4%, N#C/C(=C/c1ccc(-c2ccccc2[N+](=O)[O-])o1)C(=O)NCCN1CCCCC1 1.64%, COCCCNC(=O)c1ccc2c(c1)ncn2-c1ccccc1OC -11.7%, Cc1nc2cc(NC(=O)Nc3cccc(F)c3)ccc2n1C 17%, CCOC(=O)c1ccc(NC(=O)c2cc(=O)[nH]c3ccccc23)cc1 -1.31%, COC(=O)CNc1nc(Cl)nc(N2CCC(C)CC2)n1 -2.61%, Cc1ccc(-c2nc(SCC(=O)Nc3ccccc3OC(F)F)c3c(C)c(C(=O)O)sc3n2)cc1 0.7%, S=c1nc2ccccc2c2nc(-c3cccnc3)[nH]n12 -1%, Cc1cc(F)ccc1NC(=O)C(C)n1c2ccccc2c2nc(=O)cc(C)n21 (stereo unspecified) 0.22%, Cc1cccc(NC(=S)Nc2ccc(Br)cc2)c1 3.76%, O=C(Nc1ncccn1)c1cccs1 -0.12%, Cc1ccc(Nc2nc(N)nc(CN3CCN(Cc4ccccc4)CC3)n2)cc1Cl -2.25%, O=c1c(Cl)c(NC2CC2)cnn1-c1ccccc1 -14.4%, COn1c(-c2ccc(Cl)cc2Cl)nc2ncccc21 -1.75%, CCCc1ccc(C(=O)[C@@H]2[C@@H](C(C)=O)N3c4ccc(F)cc4C=C[C@@H]3[C@@]23C(=O)Nc2ccccc23)cc1 3.66%

inhibition, active:
O=C(O)CCn1cc(/C=C/C(=O)c2ccc(Cl)cc2)c(-c2cccc(Br)c2)n1 121%, CCOc1ccccc1NC(=O)CCc1ccc(C)o1 118%, CS(=O)(=O)N(CC(=O)Nc1ccc(F)cc1F)c1cccc([N+](=O)[O-])c1 62.8%, CCC(C)OC(=O)C(C)Oc1ccc(-c2ccccc2)cc1 (stereo unspecified) 54.9%, C=CCN(C(=O)Nc1ccc2c(c1)nc(C)n2C)c1ccccc1 41%, Cc1cccc(NC(=S)NC23CN4CN(CN(C4)C2)C3)c1 44.6%, CCCN(CC(=O)Nc1ccccc1C)C(=O)c1cc(=O)[nH]c2ccccc12 45.5%, CC(C)=C(NC(=O)c1ccccc1)C(=O)N/N=C(\C)c1ccccc1O 48.4%, COc1ccc(CNCCCO)cc1OC 46.4%, Cc1ncn2cc(-c3ccc(Cl)cc3Cl)[nH]c(=O)c12 63%, COc1cc(C(=O)N2CCN(C/C=C/c3ccccc3)CC2)cc(OC)c1C 46.4%, Cc1nc(Cl)c2oc3ccccc3c2n1 42.9%, Cc1oc(CC(C)C)c(CN2CCCC2)c1C(=O)O 40.4%, COc1ccc(-c2noc(CSc3ccc(C)cc3)n2)cc1 55.4%, O=C(O)C#Cc1cccc2ccccc12 42.9%, O=C(Nc1ccccc1-c1ccccc1)c1cccs1 40%, COc1cccc(NC(=O)c2ccc(S(=O)(=O)N(C)C)cc2)c1 58.8%, CC12CN(NC(=O)c3ccc(Cl)cc3)C3(C#N)CC1CCC23C (stereo unspecified) 78.4%, COC(=O)c1nc(NC(=O)c2ccccc2)n[nH]1 45%, COc1cc(C)nc(N2CCCC(C(=O)NCC(C)C)C2)n1 (stereo unspecified) 61.5%, CC1CC(C)CN(S(=O)(=O)c2cccc(C(=O)N3C(=O)c4cccc(N)c4C3=O)c2)C1 (stereo unspecified) 83.1%
